{"source": "the supplement of paper PMC6518042", "system": "Pectobacterium parmentieri SCC3193", "assay": "DuctApe activity index (growth/respiration on compound as sole nutrient source, blank-subtracted) (activity index (0-3)); higher = stronger utilization of the compound, active = 3 or more", "method": "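Biolog Phenotype Microarray plates PM1, PM2A (carbon), PM3 (nitrogen) and PM4 (phosphorus/sulfur) inoculated with P. parmentieri SCC3193 in M9-C minimal salts medium with Biolog dye A, and read in the OmniLog for 46 h. Each well was tested in triplicate and the experiment was run twice. DuctApe computed a blank-subtracted activity index (AV, 0-3) from the mean curves; growth is positive at AV >= 3 and negative at AV <= 2.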", "key": {"[1]": {"conditions": "nutrient role (plate category): carbon"}, "[2]": {"conditions": "nutrient role (plate category): nitrogen"}, "[3]": {"conditions": "nutrient role (plate category): phosphate & sulphur"}}, "note": "Values without a mark were called inactive.", "data": [{"smiles": "NCCCC[C@H](N)C(=O)O", "note": "[L-Lysine]", "values": [{"measurement": "DuctApe activity index", "setting": "[1]", "value": 0}, {"measurement": "DuctApe activity index", "setting": "[2]", "value": 0}]}, {"smiles": "O=C[C@@H](O)[C@H](O[C@@H]1O[C@H](CO)[C@H](O)[C@H](O)[C@H]1O)[C@H](O)CO", "note": "[3-O-b-D-Galactopyranosyl-D-Arabinose]", "values": [{"measurement": "DuctApe activity index", "setting": "[1]", "value": 1}]}, {"smiles": "NC(N)=O", "values": [{"measurement": "DuctApe activity index", "setting": "[2]", "value": 0}]}, {"smiles": "O=C(O)[C@H]1OC(O)[C@H](O)[C@@H](O)[C@@H]1O", "note": "(stereo partly drawn) [D-Glucuronic acid]", "values": [{"measurement": "DuctApe activity index", "setting": "[1]", "value": 0}]}, {"smiles": "N[C@@H](Cc1ccc(OP(=O)(O)O)cc1)C(=O)O", "note": "[O-Phospho-L-Tyrosine]", "values": [{"measurement": "DuctApe activity index", "setting": "[3]", "value": 2}]}, {"smiles": "OC[C@@H](O)[C@@H](O)[C@H](O)[C@@H](O)CO", "note": "[D-Sorbitol]", "values": [{"measurement": "DuctApe activity index", "setting": "[1]", "value": 0}]}, {"smiles": "NCCCC(=O)O", "note": "[g-Amino-N-Butyric acid]", "values": [{"measurement": "DuctApe activity index", "setting": "[1]", "value": 0}, {"measurement": "DuctApe activity index", "setting": "[2]", "value": 1}]}, {"smiles": "CSCC[C@H](NC(=O)CN)C(=O)O", "values": [{"measurement": "DuctApe activity index", "setting": "[2]", "value": 0}, {"measurement": "DuctApe activity index", "setting": "[3]", "value": 1}]}, {"smiles": "N[C@@H](CC(=O)O)C(=O)O", "note": "[L-Aspartic acid]", "values": [{"measurement": "DuctApe activity index", "setting": "[1]", "value": "3 (active)"}, {"measurement": "DuctApe activity index", "setting": "[2]", "value": 0}]}, {"smiles": "O=c1ccn(C2OC(COP(=O)(O)O)C(O)C2O)c(=O)[nH]1", "note": "(centres undefined) [Uridine 5`-Monophosphate]", "values": [{"measurement": "DuctApe activity index", "setting": "[3]", "value": 2}]}, {"smiles": "N[C@@H](CO)C(=O)O", "note": "[L-Serine]", "values": [{"measurement": "DuctApe activity index", "setting": "[1]", "value": "3 (active)"}, {"measurement": "DuctApe activity index", "setting": "[2]", "value": 1}]}, {"smiles": "C[C@@H](O)[C@H](N)C(=O)O", "note": "[L-Threonine]", "values": [{"measurement": "DuctApe activity index", "setting": "[1]", "value": 0}, {"measurement": "DuctApe activity index", "setting": "[2]", "value": 0}]}, {"smiles": "NCC(=O)N[C@@H](CC(N)=O)C(=O)O", "values": [{"measurement": "DuctApe activity index", "setting": "[2]", "value": 1}]}, {"smiles": "N[C@@H](Cc1c[nH]cn1)C(=O)O", "note": "[L-Histidine]", "values": [{"measurement": "DuctApe activity index", "setting": "[1]", "value": 0}, {"measurement": "DuctApe activity index", "setting": "[2]", "value": 0}]}, {"smiles": "Nc1ncnc2c1ncn2[C@@H]1O[C@@H]2COP(=O)(O)O[C@H]2[C@H]1O", "note": "[Adenosine 3`,5`-Cyclic Monophosphate]", "values": [{"measurement": "DuctApe activity index", "setting": "[3]", "value": 0}]}, {"smiles": "O=C(O)[C@@H]1CCCN1", "note": "[L-Proline]", "values": [{"measurement": "DuctApe activity index", "setting": "[1]", "value": 0}, {"measurement": "DuctApe activity index", "setting": "[2]", "value": 0}]}, {"smiles": "NC(=O)CC[C@H](N)C(=O)O", "note": "[L-Glutamine]", "values": [{"measurement": "DuctApe activity index", "setting": "[1]", "value": 0}, {"measurement": "DuctApe activity index", "setting": "[2]", "value": 2}]}, {"smiles": "CC(C)C[C@H](N)C(=O)O", "note": "[L-Leucine]", "values": [{"measurement": "DuctApe activity index", "setting": "[1]", "value": 1}, {"measurement": "DuctApe activity index", "setting": "[2]", "value": 0}]}, {"smiles": "N[C@@H](CS)C(=O)O", "note": "[L-Cysteine]", "values": [{"measurement": "DuctApe activity index", "setting": "[2]", "value": 0}, {"measurement": "DuctApe activity index", "setting": "[3]", "value": 0}]}, {"smiles": "N[C@H]1C(O)O[C@H](CO)[C@@H](O)[C@@H]1O", "note": "(stereo partly drawn) [D-Glucosamine]", "values": [{"measurement": "DuctApe activity index", "setting": "[1]", "value": "3 (active)"}, {"measurement": "DuctApe activity index", "setting": "[2]", "value": "3 (active)"}]}, {"smiles": "C[C@H](N)C(=O)NCC(=O)O", "values": [{"measurement": "DuctApe activity index", "setting": "[1]", "value": 0}, {"measurement": "DuctApe activity index", "setting": "[2]", "value": 0}]}, {"smiles": "C[C@@H](N)C(=O)O", "note": "[D-Alanine]", "values": [{"measurement": "DuctApe activity index", "setting": "[1]", "value": 0}, {"measurement": "DuctApe activity index", "setting": "[2]", "value": 0}]}, {"smiles": "NCC(=O)O", "note": "[Glycine]", "values": [{"measurement": "DuctApe activity index", "setting": "[1]", "value": 0}, {"measurement": "DuctApe activity index", "setting": "[2]", "value": 0}]}, {"smiles": "CSCC[C@H](N)C(=O)N[C@@H](C)C(=O)O", "values": [{"measurement": "DuctApe activity index", "setting": "[2]", "value": 0}]}]}
